A selection: hits, their analogues and other compounds. The true share with any hit is near 3.6%.
CF NFkB inh: inhibitors of PAF-induced NF-kB signaling, primary screen, cell-based, GFP fluorescence, uHTS | KKLEB NF-kB-GFP reporter, GFP fluorescence overnight | actives 0.86% (n = 360,000) | inhibition, % at 5 µM | AID 588850, 2011;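 active means at least 50% inhibition at 5 µM, scaled per plate between neutral and stimulator controls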;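 further: PAF is a Pseudomonas aeruginosa culture filtrate used as stimulus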
KKLEB cytotox: cytotoxicity in KKLEB CF airway cells, primary screen, cytotoxicity control for CF NF-kB inhibitor project, cell-based, uHTS, fluorescence assay plates. actives 0.36% (n = 360,000). activity change (cytotoxicity), % at 5 µM. KKLEB CF airway cells viability, ATPlite luminescence, overnight; stronger effect = lower value; cells stimulated with P. aeruginosa culture filtrate;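 active means corrected activity change at or below -50% at 5 µM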
Peg3 prom inh: Peg3 promoter-driven luciferase inhibitors, primary screen, cell-based, HeLa, luciferase luminescence; actives 1.7% (n = 360,000); inhibition, % at 20 µM; HeLa PEG-Prom luciferase reporter, overnight;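 active means inhibition of at least 50% at 20 µM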
HSP90 inh: HSP90 inhibitors, primary screen, cell lysate, luminescence; Heat shock protein HSP 90 (rabbit reticulocyte lysate; luciferase refolding); Rabbit reticulocyte lysate, luciferase refolding luminescence, 3 h; inhibition, % at 5.6 µM; actives 0.91% (n = 290,000); AID 1789, 2009;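 active means inhibition above the screen-wide mean plus 3 SD, computed separately per campaign, cut at about 16% in these data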;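 further: inhibitors lower the luminescence because luciferase stays unfolded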
Mdm2 MdmX PPI: inhibitors of human Mdm2-MdmX association, primary screen, cell-based, luminescence, split luciferase, SaOS-2, uHTS; inhibition, % at 8 µM; actives 3% (n = 330,000); SaOS-2 split-luciferase Mdm2/MdmX complementation;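 active means inhibition of at least 50% at 8 µM in the primary screen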
Target sequence (O15151 whole entry, looked up): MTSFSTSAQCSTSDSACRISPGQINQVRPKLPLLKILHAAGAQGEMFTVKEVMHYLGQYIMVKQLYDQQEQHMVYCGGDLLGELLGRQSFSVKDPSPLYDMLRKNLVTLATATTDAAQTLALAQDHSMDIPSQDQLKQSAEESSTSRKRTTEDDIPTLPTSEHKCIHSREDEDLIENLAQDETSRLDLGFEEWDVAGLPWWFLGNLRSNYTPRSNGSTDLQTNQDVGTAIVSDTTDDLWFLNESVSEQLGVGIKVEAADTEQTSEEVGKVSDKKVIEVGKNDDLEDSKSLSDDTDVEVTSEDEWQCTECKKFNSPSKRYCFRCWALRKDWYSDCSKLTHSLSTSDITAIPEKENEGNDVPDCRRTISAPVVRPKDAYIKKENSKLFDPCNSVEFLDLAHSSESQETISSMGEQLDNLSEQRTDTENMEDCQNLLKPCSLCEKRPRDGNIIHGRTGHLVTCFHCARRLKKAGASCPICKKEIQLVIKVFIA
Target sequence (Q00987 whole entry, looked up): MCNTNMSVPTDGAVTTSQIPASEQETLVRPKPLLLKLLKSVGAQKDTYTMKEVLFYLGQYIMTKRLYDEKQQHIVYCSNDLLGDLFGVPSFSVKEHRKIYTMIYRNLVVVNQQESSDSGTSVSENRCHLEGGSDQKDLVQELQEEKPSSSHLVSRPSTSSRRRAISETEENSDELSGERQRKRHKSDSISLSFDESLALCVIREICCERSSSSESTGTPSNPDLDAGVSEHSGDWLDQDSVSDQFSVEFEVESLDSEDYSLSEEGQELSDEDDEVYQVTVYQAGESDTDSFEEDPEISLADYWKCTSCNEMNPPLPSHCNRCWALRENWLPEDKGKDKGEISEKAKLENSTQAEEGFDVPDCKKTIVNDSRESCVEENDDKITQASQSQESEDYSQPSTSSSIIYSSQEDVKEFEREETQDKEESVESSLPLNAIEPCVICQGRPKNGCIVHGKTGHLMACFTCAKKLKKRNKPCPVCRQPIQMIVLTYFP
LGR2 antag: inhibitors of bursicon-induced LGR2 CRE-luciferase signal, primary screen, cell-based, HEK293, CRE-luciferase reporter, bursicon stimulation; inhibition, % at 9.99 µM; actives 0.35% (n = 380,000); bursicon-stimulated, 4 h;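 active means drop in luminescence signal, shown as inhibition above about 50% in the replicate tests, limit read from the data, passing the limit was not always enough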;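 further: agonist challenge used bursicon conditioned medium at about half maximal strength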
Mdm2 MdmX conf: Mdm2-MdmX complex disruptors, retested hits, confirmation, luminescence, single concentration; shares compounds with Mdm2 MdmX PPI; Mdm2-MdmX binding, luminescent assay; inhibition, % at 8 µM; actives 55% (n = 10,000); in the data active means inhibition above about 40%
Full FLuc ctr: full-length luciferase signal inhibition, confirmation, counter-screen for Mdm2/MdmX interaction inhibitor project, cell-based, single concentration, SaOS-2; shares compounds with Mdm2 MdmX PPI; SaOS-2 full-length luciferase counterscreen, luminescence; inhibition, % at 8 µM; actives 77% (n = 6,200); AID 504607, 2011;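 active means mean inhibition at 8 µM reaching about 37%, which flags the compound as non-specific, limit read from the data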;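 further: p53-null SaOS-2 cells with luciferase driven by a doxycycline-inducible promoter; compound on cells about two nights before reading with doxycycline added after day one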
Numbers stand for hits; – = inactive; · = no result given.

SMILES	CF NFkB inh	KKLEB cytotox	Peg3 prom inh	HSP90 inh	Mdm2 MdmX PPI	LGR2 antag	Mdm2 MdmX conf	Full FLuc ctr
COCCNC(=O)C[C@@H]1CC[C@@H]2[C@H](COc3ccc(NC(=O)c4cc(C)on4)cc3C(=O)N2C)O1	·	·	·	·	·	–	·	·
Cn1c(=O)c2c(SCC(=O)NCCc3ccccc3)nc(C3CC3)nc2n(C)c1=O	·	·	·	–	–	·	·	·
COc1cc(/C=N/NC(=O)CCN2CCCCC2)ccc1O	–	–	–	–	–	·	·	·
C/C(=N\NC(=O)CNC(=O)C(c1ccccc1)c1ccccc1)c1ccc(C(C)(C)C)cc1	–	–	–	–	55.1	–	–	·
O=C(CNc1ccc2ccccc2c1)N/N=C/C=C/c1cccc([N+](=O)[O-])c1	–	–	–	–	82	–	–	·
C#CCOCCOCCOCCNc1nc(N2CCN(C(=O)CCCCCCCCCCNC(=O)[C@H](CCCCN)n3cc(C[C@@H](C)CC)nn3)CC2)nc(N2CCN(C(=O)CCCCCCCCCCNC(=O)[C@@H]([C@H](C)O)n3cc(C)nn3)CC2)n1	–	–	98.0	·	97.1	·	97.1	–
Cc1cc(NCc2ccccn2)n2nc(C)c(-c3ccc(Cl)cc3)c2n1	–	–	–	–	61.2	–	–	·
O=C(N/N=C/c1cnc(N2CCCCC2)s1)c1ccc(C(F)(F)F)cc1	–	–	–	–	68.9	–	58.1	37.4
COc1ccc2c(c1)NC(c1cc(Cl)cc(Cl)c1O)c1cccn1-2 (stereo not drawn)	–	–	–	–	81	–	–	·
Cc1ccc(C(C)C)c(OCc2nn(CC(=O)c3ccc(Cl)cc3)c3[n+]2CCCCC3)c1	–	–	112	–	97	·	74	–
Cc1coc(NC(=O)CSc2nc(-c3ccncc3)cc(C(F)(F)F)c2C#N)n1	–	–	–	–	52.4	·	–	·
O=C(Nc1cccc(NC(=O)c2cc([N+](=O)[O-])ccc2Cl)n1)c1cc([N+](=O)[O-])ccc1Cl	–	–	92.8	·	96.4	·	95.7	49.5
Oc1cc(-c2ccc(N3CCCCC3)nc2)cc2cccnc12	–	–	–	·	98.0	·	97.0	49.7
COc1ccc(C2CC(c3cccs3)=NN2C(=O)c2ccccc2)cc1OC (stereo not drawn)	–	–	–	–	–	–	·	·
Cc1ccc(-c2cc(=O)[nH]c3ccccc23)cc1	–	–	–	–	–	–	·	·
O=C(NCc1ccccc1)c1cccc2c1C(=O)c1ccc(/C=C/c3ccccc3)cc1S2(=O)=O	–	–	–	·	77	–	–	·
CCCCNc1c2c3c(cccc3n(C)c1=O)C(=O)c1ccccc1-2	–	–	–	–	51.1	·	–	·
COc1ccc(C(=O)O/N=C(\N)c2ccccc2)cc1OC	–	–	–	–	62	–	–	·
O=c1cc(O)c2sc(Nc3ccc(F)cc3)nc2[nH]1	–	–	–	–	65.7	–	47.5	42.5
CCN(CC)CCN(Cc1cc2ccc(C)c(C)c2[nH]c1=O)C(=S)NCc1ccco1	–	–	–	–	88	–	54	82
CNc1nc(NCc2ccccc2)c2ccccc2n1	–	–	–	–	65.6	–	–	·
O=C([C@@H]1[C@@H](CO)[C@@H]2Cn3c(cccc3=O)[C@@H]2N1CC1CCCCC1)N1CCOCC1	·	·	·	·	·	–	·	·
CCCCCCc1cc2cc(C(N)=O)c(=N)oc2cc1O	·	·	·	–	–	·	·	·
COc1ccc2c3c([nH]c2c1)[C@@H](CO)N(C(=O)C1CCC1)CC31CCN(C(=O)c2ccncc2)CC1	·	·	·	·	·	–	·	·
O=S(=O)(Nc1cc(C(F)(F)F)ccc1N1CCOCC1)c1ccccc1	–	–	–	–	–	·	·	·
SMILES	CF NFkB inh	KKLEB cytotox	Peg3 prom inh	HSP90 inh	Mdm2 MdmX PPI	LGR2 antag	Mdm2 MdmX conf	Full FLuc ctr
O=C(Nc1ccc(N2CCCCC2)c(Cl)c1)c1cccnc1	–	–	–	–	66.5	·	46.4	49.6
CCN1CCN(c2cc(C)c3cc(NC(=O)c4ccc(OC)c(OC)c4)ccc3n2)CC1	–	–	–	–	–	–	·	·
N=c1c2c(n(Cc3cccc(Cl)c3)c3c1CCC3)CCCC2	–	–	53.5	–	58.0	–	41.6	64.1
COc1ccc2sc(N(CCCN(C)C)C(=O)c3ccc(S(=O)(=O)N(C)Cc4ccccc4)cc3)nc2c1	–	–	–	·	–	–	·	·
O=C(C[C@H]1C=C[C@H](NC(=O)C2CC2)[C@@H](CO)O1)Nc1ccccc1	·	·	·	·	·	–	·	·
COc1ccc(N=Cc2c(O)n(-c3ccc(OC)cc3)c(=O)c3ccccc23)cc1	–	–	–	–	–	–	·	·
COc1ccc(C2c3ccc(O)cc3Oc3ncn(Cc4ccco4)c(=N)c32)cc1OC (stereo not drawn)	–	–	–	–	–	–	·	·
C[C@@H]1CN([C@H](C)CO)C(=O)c2cc(NC(=O)Cc3ccccc3)ccc2O[C@@H]1CN(C)S(C)(=O)=O	·	·	·	·	·	–	·	·
COc1ccc([C@@H]2[C@@H]3C(=O)N(C(C)(C)C)C(=O)[C@@H]3[C@]3(Cc4ccc(Cl)cc4)C(=O)N(c4ccc(Br)cc4)C(=O)N23)cc1	–	–	–	–	74	–	91	–
COc1ccc(Cl)cc1C(=O)NCCN(C)C	–	–	–	–	–	·	·	·
COC(=O)c1ccc(N=c2sc(C(=O)OC)cc(=O)n2C)cc1	–	–	–	–	·	·	·	·
COCC(=O)N(C)C[C@H]1Oc2ncc(-c3ccc(C#N)cc3)cc2C(=O)N([C@@H](C)CO)C[C@@H]1C	·	·	·	·	·	–	·	·
CN(C)CC#Cc1ccc([C@H]2[C@@H](CO)N3C(=O)CN(C(=O)c4ccccc4)C[C@H]23)cc1	·	·	·	·	·	–	·	·
NC(=O)c1sc2nc3c(c(-c4cccs4)c2c1N)CCCCC3	91.0	-51.3	–	–	84.6	·	87.6	53.2
N#Cc1c(-c2cccc(F)c2)cc(-c2ccccc2)nc1Br	–	–	–	–	–	·	·	·
CC(C)C#Cc1cnc2c(c1)C(=O)N([C@@H](C)CO)C[C@H](C)[C@H](CN(C)Cc1cncnc1)O2	·	·	·	·	·	–	·	·
CCn1c(SCC(=O)c2ccccc2)nc2ccccc2c1=O	–	–	–	–	–	–	·	·
COc1ccc(Br)cc1/C=C/c1ccc2cccc(O)c2n1	–	–	–	–	51	–	–	·
Cc1ccc(C2CC(C(F)F)n3ncc(C(=O)Nc4c(C)nn(Cc5c(F)cccc5Cl)c4C)c3N2)cc1 (stereo not drawn)	–	–	–	–	70	·	–	·
CN(CC(=O)Nc1ccccc1Br)C(=O)c1cccnc1Nc1cccc(C(F)(F)F)c1	–	–	–	–	56.4	–	–	·
CC(C)c1ccc2c(c1)C1(NN=C(c3ccccc3)S1)C(=O)N2 (stereo not drawn)	–	–	–	–	59.0	·	69.2	69.2
C[C@@H]1CN([C@@H](C)CO)C(=O)c2cc(NS(=O)(=O)c3ccccc3)ccc2O[C@@H](C)CCCCO[C@@H]1CN(C)S(=O)(=O)c1ccc(Cl)cc1	·	·	·	·	·	–	·	·

Assay outcomes (PubChem)
